Data: PubChem BioAssay AID1159580 (chemical genetic matrix, 2015)
Where “and” joins values, the source holds several entries; their conditions need not be identical. Identical values can stand only once. Among all 5,500 compounds or so, about 2,000 (36%) were called active. About 18% were inconclusive and are not listed. Rule as the data show it: active = normalized growth mostly below about 0.91 (no sharp cut-off); inconclusive = no clear call, values can overlap the other calls; inactive = mostly above about 0.92. The list shows a part of the results.

Assay: chemical genetic growth profiling, strain panel (AID 1159580);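 also: tested at 20 µM; growth read once vehicle control cultures reached saturation at 30 °C; 1 = growth at the plate median or of vehicle wells; lower values mean less growth of the strain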
Settings: S. cerevisiae deletion strains, growth OD

Measured: normalized growth

COc1ccc(CN(CCN(C)C)c2ccccn2)cc1
inactive: locus YAL013W, strain DEP1, active compounds read low 0.971 | locus YAL021C, strain ccr4, active compounds read low 1.01 | locus YAL026C, strain drs2, active compounds read low 1.03 | locus YAL030W, strain snc1, active compounds read low 0.999 | locus YAL040C, strain CLN3, active compounds read low 0.955 | locus YBL061C, strain skt5, active compounds read low 1.01 | locus YBR009C, strain hhf1, active compounds read low 0.986 | locus YBR021W, strain FUR4, active compounds read low 0.995 | locus YBR023C, strain chs3, active compounds read low 1.03 | locus YBR171W, strain sec66, active compounds read low 1.02 | locus YBR229C, strain ROT2, active compounds read low 0.991 | locus YBR231C, strain swc5, active compounds read low 1.02 | locus YBR279W, strain paf1, active compounds read low 1.01 | locus YCL011C, strain gbp2, active compounds read low 1.03 | locus YCL016C, strain dcc1, active compounds read low 1.03 | locus YCL029C, strain bik1, active compounds read low 0.989 | locus YCL061C, strain MRC1 (second series), active compounds read low 0.986 | locus YCL069W, strain vba3, active compounds read low 1.01 | locus YCR088W, strain abp1, active compounds read low 1.02 | locus YDL005C, strain med2, active compounds read low 1.03 | locus YDL035C, strain GPR1, active compounds read low 0.996 | locus YDL040C, strain nat1, active compounds read low 1.01 | locus YDL074C, strain BRE1, active compounds read low 1.01 | locus YDL101C, strain DUN1, active compounds read low 0.993 | locus YDL134C, strain PPH21, active compounds read low 0.995 | locus YDL185W, strain tfp1, active compounds read low 0.951 | locus YDL192W, strain arf1, active compounds read low 0.978 | locus YDR001C, strain nth1, active compounds read low 1.01 | locus YDR069C, strain doa4, active compounds read low 1.01 | locus YDR101C, strain arx1, active compounds read low 0.982 | locus YDR137W, strain rgp1, active compounds read low 1.04 | locus YDR150W, strain NUM1, active compounds read low 1.02 | locus YDR159W, strain sac3, active compounds read low 0.992 | locus YDR162C, strain NBP2, active compounds read low 0.992 | locus YDR195W, strain ref2 0.966 | locus YDR297W, strain sur2, active compounds read low 1.01 | locus YDR318W, strain mcm21, active compounds read low 0.989 | locus YDR334W, strain swr1, active compounds read low 1 | locus YDR335W, strain msn5, active compounds read low 1.03 | locus YDR363W, strain ESC2, active compounds read low 1 | locus YDR388W, active compounds read low 0.998 | locus YDR392W, strain spt3, active compounds read low 1.04 | locus YDR502C, strain sam2, active compounds read low 0.979 | locus YEL003W, strain gim4, active compounds read low 1.02 | locus YEL037C, strain rad23, active compounds read low 1.01 | locus YEL061C, strain CIN8 (second series), active compounds read low 1.02 | locus YEL061C, strain CIN8, active compounds read low 0.999 | locus YER002W, strain NOP16, active compounds read low 1 | locus YER015W, strain faa2, active compounds read low 1.03 | locus YER016W, strain bim1, active compounds read low 1.02 | locus YER110C, active compounds read low 0.968 | locus YER111C, strain swi4, active compounds read low 1.01 | locus YER155C, strain BEM2 (second series), active compounds read low 1.02 | locus YER155C, strain BEM2, active compounds read low 0.983 | locus YER167W, strain BCK2, active compounds read low 1 | locus YFR010W, strain ubp6, active compounds read low 1 | locus YGL078C, strain dbp3, active compounds read low 0.998 | locus YGL086W, strain mad1, active compounds read low 0.988 | locus YGL167C, strain pmr1, active compounds read low 1.02 | locus YGL173C, strain kem1, active compounds read low 1.02 | locus YGL227W, strain vid30, active compounds read low 1.01 | locus YGL240W, strain doc1, active compounds read low 0.991 | locus YGL248W, strain PDE1, active compounds read low 0.999 | locus YGL253W, strain hxk2, active compounds read low 1.03 | locus YGR078C, strain PAC10, active compounds read low 0.983 | locus YGR135W, strain pre9, active compounds read low 0.988 | locus YGR229C, strain SMI1, active compounds read low 1.01 | locus YGR252W, strain gcn5, active compounds read low 1.12 | locus YHR013C, strain ard1, active compounds read low 1.08 | locus YHR027C, strain rpn1, active compounds read low 1.02 | locus YHR030C, strain SLT2, active compounds read low 0.992 and 1.05 | locus YHR079C, strain IRE1 (second series), active compounds read low 0.987 | locus YHR079C, strain IRE1, active compounds read low 1.06 | locus YHR094C, strain hxt1, active compounds read low 0.981 | locus YHR129C, strain ARP1, active compounds read low 1 | locus YHR142W, strain chs7, active compounds read low 1.05 | locus YHR200W, strain rpn10, active compounds read low 0.993 | locus YIL066C, strain RNR3, active compounds read low 0.995 | locus YIL073C, strain SPO22, active compounds read low 0.916 | locus YIL125W, strain kgd1, active compounds read low 0.973 | locus YIR030C, strain dcg1, active compounds read low 0.99 | locus YJL092W, strain hpr5, active compounds read low 1.02 | locus YJL095W, strain BCK1 (second series), active compounds read low 1 | locus YJL095W, strain BCK1, active compounds read low 1.01 and 1.03 | locus YJL115W, strain asf1, active compounds read low 1.02 | locus YJL129C, strain trk1, active compounds read low 1.03 | locus YJL134W, strain LCB3, active compounds read low 0.989 | locus YJL154C, strain vps35, active compounds read low 1.02 | locus YJL164C, strain tpk1, active compounds read low 1.02 | locus YJL166W, strain qcr8, active compounds read low 1.01 | locus YJL168C, strain set2, active compounds read low 0.993 | locus YJL187C, strain SWE1 (second series), active compounds read low 0.985 | locus YJR043C, strain POL32, active compounds read low 1.01
